Several values for one entry are separate records, joined by “and”; a condition that tells them apart may be missing. Equal values may be shown once. Among all 5,500 compounds or so, about 2,000 (36%) were called active. Not shown: some 18% with an inconclusive outcome. No stated cut-off is given here; in the data, active means normalized growth mostly below about 0.91 (no sharp cut-off); inconclusive means no clear call, values can overlap the other calls; inactive means mostly above about 0.92. Some of the results follow.
Experiment: chemical genetic growth profiling, strain panel (AID 1159580);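 further: tested at 20 µM; growth read once vehicle control cultures reached saturation at 30 °C; 1 = growth at the plate median or of vehicle wells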
Conditions: S. cerevisiae deletion strains, growth OD

Measured: normalized growth

CC(C)c1nc(N(C)S(C)(=O)=O)nc(-c2ccc(F)cc2)c1/C=C/[C@@H](O)C[C@@H](O)CC(=O)O
inactive: locus YAL013W, strain DEP1, stronger effect = lower value 0.988 | locus YAL026C, strain drs2, stronger effect = lower value 0.98 | locus YAL030W, strain snc1, stronger effect = lower value 0.998 | locus YBL061C, strain skt5, stronger effect = lower value 1.02 | locus YBR009C, strain hhf1, stronger effect = lower value 0.998 | locus YBR021W, strain FUR4, stronger effect = lower value 0.96 | locus YBR023C, strain chs3, stronger effect = lower value 1.02 | locus YBR171W, strain sec66, stronger effect = lower value 1.01 | locus YBR229C, strain ROT2, stronger effect = lower value 1.01 | locus YBR231C, strain swc5, stronger effect = lower value 0.922 | locus YBR279W, strain paf1, stronger effect = lower value 0.99 | locus YCL011C, strain gbp2, stronger effect = lower value 1.01 | locus YCL016C, strain dcc1, stronger effect = lower value 0.998 | locus YCL029C, strain bik1, stronger effect = lower value 1.01 | locus YCL069W, strain vba3, stronger effect = lower value 1.02 | locus YCR088W, strain abp1, stronger effect = lower value 1.03 | locus YDL005C, strain med2, stronger effect = lower value 1.02 | locus YDL035C, strain GPR1, stronger effect = lower value 1 | locus YDL040C, strain nat1, stronger effect = lower value 1.01 | locus YDL074C, strain BRE1, stronger effect = lower value 0.995 | locus YDL101C, strain DUN1, stronger effect = lower value 0.996 | locus YDL134C, strain PPH21, stronger effect = lower value 0.995 | locus YDL185W, strain tfp1, stronger effect = lower value 0.928 | locus YDL192W, strain arf1, stronger effect = lower value 1 | locus YDR001C, strain nth1, stronger effect = lower value 1.03 | locus YDR069C, strain doa4, stronger effect = lower value 0.971 | locus YDR101C, strain arx1, stronger effect = lower value 0.999 | locus YDR150W, strain NUM1, stronger effect = lower value 1.01 | locus YDR159W, strain sac3, stronger effect = lower value 0.998 | locus YDR162C, strain NBP2, stronger effect = lower value 0.961 | locus YDR195W, strain ref2 1.09 | locus YDR297W, strain sur2, stronger effect = lower value 0.977 | locus YDR318W, strain mcm21, stronger effect = lower value 1.01 | locus YDR334W, strain swr1, stronger effect = lower value 0.982 | locus YDR335W, strain msn5, stronger effect = lower value 1.02 | locus YDR388W, stronger effect = lower value 1.01 | locus YDR392W, strain spt3, stronger effect = lower value 1.02 | locus YDR502C, strain sam2, stronger effect = lower value 1 | locus YEL003W, strain gim4, stronger effect = lower value 1.02 | locus YEL037C, strain rad23, stronger effect = lower value 1.01 | locus YEL061C, strain CIN8 (second series), stronger effect = lower value 1.02 | locus YEL061C, strain CIN8, stronger effect = lower value 0.998 | locus YER015W, strain faa2, stronger effect = lower value 0.99 | locus YER016W, strain bim1, stronger effect = lower value 1.01 | locus YER110C, stronger effect = lower value 0.999 | locus YER111C, strain swi4, stronger effect = lower value 1.02 | locus YER155C, strain BEM2 (second series), stronger effect = lower value 1.02 | locus YER155C, strain BEM2, stronger effect = lower value 0.99 | locus YER167W, strain BCK2, stronger effect = lower value 1 | locus YFR010W, strain ubp6, stronger effect = lower value 0.995 | locus YGL078C, strain dbp3, stronger effect = lower value 0.997 | locus YGL086W, strain mad1, stronger effect = lower value 1.01 | locus YGL167C, strain pmr1, stronger effect = lower value 1.01 | locus YGL173C, strain kem1, stronger effect = lower value 1 | locus YGL227W, strain vid30, stronger effect = lower value 1.02 | locus YGL240W, strain doc1, stronger effect = lower value 1.03 | locus YGL248W, strain PDE1, stronger effect = lower value 0.993 | locus YGL253W, strain hxk2, stronger effect = lower value 1.01 | locus YGR078C, strain PAC10, stronger effect = lower value 1.01 | locus YGR135W, strain pre9, stronger effect = lower value 0.987 | locus YGR229C, strain SMI1, stronger effect = lower value 1.01 | locus YGR252W, strain gcn5, stronger effect = lower value 1.04 | locus YHR013C, strain ard1, stronger effect = lower value 0.972 | locus YHR027C, strain rpn1, stronger effect = lower value 1.01 | locus YHR079C, strain IRE1 (second series), stronger effect = lower value 1 | locus YHR094C, strain hxt1, stronger effect = lower value 1.01 | locus YHR129C, strain ARP1, stronger effect = lower value 0.99 | locus YHR142W, strain chs7, stronger effect = lower value 1.02 | locus YHR200W, strain rpn10, stronger effect = lower value 1 | locus YIL066C, strain RNR3, stronger effect = lower value 1.02 | locus YIL073C, strain SPO22, stronger effect = lower value 1 | locus YIL125W, strain kgd1, stronger effect = lower value 1.02 | locus YIR030C, strain dcg1, stronger effect = lower value 1.01 | locus YJL092W, strain hpr5, stronger effect = lower value 1.03 | locus YJL095W, strain BCK1 (second series), stronger effect = lower value 0.986 | locus YJL115W, strain asf1, stronger effect = lower value 1 | locus YJL129C, strain trk1, stronger effect = lower value 1.08 | locus YJL134W, strain LCB3, stronger effect = lower value 1 | locus YJL154C, strain vps35, stronger effect = lower value 1.01 | locus YJL164C, strain tpk1, stronger effect = lower value 1 | locus YJL166W, strain qcr8, stronger effect = lower value 0.994 | locus YJL168C, strain set2, stronger effect = lower value 1.01 | locus YJL187C, strain SWE1 (second series), stronger effect = lower value 1 | locus YJL187C, strain SWE1, stronger effect = lower value 0.998 | locus YJR043C, strain POL32, stronger effect = lower value 0.997
0.996 (inactive) and 0.12 (active): locus YJL095W, strain BCK1, stronger effect = lower value
active: locus YAL021C, strain ccr4, stronger effect = lower value 0.839 | locus YDR137W, strain rgp1, stronger effect = lower value 1.34 [resistant] | locus YHR079C, strain IRE1, stronger effect = lower value 0.127 | locus YJR066W, strain TOR1, stronger effect = lower value 0.00783
1 (inactive) and 0.0994 (active): locus YHR030C, strain SLT2, stronger effect = lower value

Reference: PubChem BioAssay AID1159580 (chemical genetic matrix, 2015)
